Source: PubChem BioAssay AID1159580 (chemical genetic matrix, 2015)
Several values for one entry are separate records, joined by “and”; a condition that tells them apart may be missing. Equal entries are not always repeated. The whole screen tested about 5,500 compounds, of which about 2,000 (36%) were called active. About 18% were inconclusive and are not listed. No stated cut-off is given here; in the data, active means normalized growth mostly below about 0.91 (no sharp cut-off); inconclusive means no clear call, values can overlap the other calls; inactive means mostly above about 0.92. The list shows a part of the results.

Experiment: chemical genetic growth profiling, strain panel (AID 1159580);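 further: tested at 20 µM; growth read once vehicle control cultures reached saturation at 30 °C; 1 = growth at the plate median or of vehicle wells; lower values mean less growth of the strain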
Details: S. cerevisiae deletion strains, growth OD

Measured: normalized growth

O=C1O[C@@H](CO)[C@H](O)[C@@H](O)[C@@H]1O
inactive: locus YAL021C, strain ccr4, hits give low values 0.997 | locus YAL026C, strain drs2, hits give low values 1.03 | locus YAL030W, strain snc1, hits give low values 1.01 | locus YBL061C, strain skt5, hits give low values 1.03 | locus YBR009C, strain hhf1, hits give low values 1.01 | locus YBR021W, strain FUR4, hits give low values 0.999 | locus YBR023C, strain chs3, hits give low values 1.02 | locus YBR171W, strain sec66, hits give low values 1.03 | locus YBR229C, strain ROT2, hits give low values 1 | locus YBR231C, strain swc5, hits give low values 1.08 | locus YBR279W, strain paf1, hits give low values 1.01 | locus YCL011C, strain gbp2, hits give low values 1.02 | locus YCL016C, strain dcc1, hits give low values 1.01 | locus YCL029C, strain bik1, hits give low values 0.99 | locus YCL061C, strain MRC1, hits give low values 1.01 | locus YCL069W, strain vba3, hits give low values 1.03 | locus YCR088W, strain abp1, hits give low values 1.02 | locus YDL005C, strain med2, hits give low values 1.03 | locus YDL035C, strain GPR1, hits give low values 1.01 | locus YDL040C, strain nat1, hits give low values 1.03 | locus YDL074C, strain BRE1, hits give low values 0.974 | locus YDL101C, strain DUN1, hits give low values 1.01 | locus YDL134C, strain PPH21, hits give low values 1.01 | locus YDL185W, strain tfp1, hits give low values 1 | locus YDL192W, strain arf1, hits give low values 1.01 | locus YDR001C, strain nth1, hits give low values 1.03 | locus YDR069C, strain doa4, hits give low values 1.02 | locus YDR101C, strain arx1, hits give low values 0.946 | locus YDR137W, strain rgp1, hits give low values 1.04 | locus YDR150W, strain NUM1, hits give low values 1 | locus YDR159W, strain sac3, hits give low values 1 | locus YDR162C, strain NBP2, hits give low values 1.02 | locus YDR195W, strain ref2 0.99 | locus YDR297W, strain sur2, hits give low values 1.02 | locus YDR318W, strain mcm21, hits give low values 1.01 | locus YDR334W, strain swr1, hits give low values 1.03 | locus YDR335W, strain msn5, hits give low values 1.01 | locus YDR388W, hits give low values 1.01 | locus YDR392W, strain spt3, hits give low values 1.06 | locus YDR502C, strain sam2, hits give low values 1 | locus YEL003W, strain gim4, hits give low values 1.02 | locus YEL037C, strain rad23, hits give low values 1.01 | locus YEL061C, strain CIN8 (second series), hits give low values 1.03 | locus YEL061C, strain CIN8, hits give low values 1 | locus YER015W, strain faa2, hits give low values 1.02 | locus YER016W, strain bim1, hits give low values 1.03 | locus YER110C, hits give low values 1.01 | locus YER111C, strain swi4, hits give low values 1.01 | locus YER155C, strain BEM2 (second series), hits give low values 1.06 | locus YER155C, strain BEM2, hits give low values 1.01 | locus YER167W, strain BCK2, hits give low values 1.01 | locus YFR010W, strain ubp6, hits give low values 1.01 | locus YGL078C, strain dbp3, hits give low values 1.01 | locus YGL086W, strain mad1, hits give low values 0.983 | locus YGL167C, strain pmr1, hits give low values 1.02 | locus YGL173C, strain kem1, hits give low values 1.05 | locus YGL227W, strain vid30, hits give low values 1.03 | locus YGL240W, strain doc1, hits give low values 1.04 | locus YGL248W, strain PDE1, hits give low values 0.996 | locus YGL253W, strain hxk2, hits give low values 1.03 | locus YGR135W, strain pre9, hits give low values 1.05 | locus YGR229C, strain SMI1, hits give low values 0.997 | locus YGR252W, strain gcn5, hits give low values 1.06 | locus YHR013C, strain ard1, hits give low values 1.08 | locus YHR027C, strain rpn1, hits give low values 1.02 | locus YHR030C, strain SLT2, hits give low values 1 and 0.985 | locus YHR079C, strain IRE1 (second series), hits give low values 1 | locus YHR079C, strain IRE1, hits give low values 0.979 | locus YHR094C, strain hxt1, hits give low values 1.01 | locus YHR129C, strain ARP1, hits give low values 1.02 | locus YHR142W, strain chs7, hits give low values 1.02 | locus YHR200W, strain rpn10, hits give low values 0.998 | locus YIL066C, strain RNR3, hits give low values 1 | locus YIL073C, strain SPO22, hits give low values 1.05 | locus YIL125W, strain kgd1, hits give low values 0.999 | locus YIR030C, strain dcg1, hits give low values 1 | locus YJL092W, strain hpr5, hits give low values 1.01 | locus YJL095W, strain BCK1 (second series), hits give low values 1.02 | locus YJL095W, strain BCK1, hits give low values 1 and 0.979 | locus YJL115W, strain asf1, hits give low values 1.02 | locus YJL129C, strain trk1, hits give low values 1.02 | locus YJL134W, strain LCB3, hits give low values 1.01 | locus YJL154C, strain vps35, hits give low values 1.02 | locus YJL164C, strain tpk1, hits give low values 1.01 | locus YJL166W, strain qcr8, hits give low values 1.02 | locus YJL168C, strain set2, hits give low values 0.997 | locus YJL187C, strain SWE1 (second series), hits give low values 0.989 | locus YJL187C, strain SWE1, hits give low values 1.02 | locus YJR043C, strain POL32, hits give low values 0.99
